Among the data in the OligoGym collection are sensor-assay potency score (higher = more potent) values, retold here.
Note: reference of the scale not given here.

The first assay addresses MATR3. Description: pooled miR-30 sensor sort-seq; sequence = guide strand. The following applies: shRNA.
As for TTTCTCAGACAGGTCAACCTTC, the sensor-assay potency score (higher = more potent) came out at 0.61.

The sequence TTCTTGTTCTTTACCTTCGGTT registered a sensor-assay potency score (higher = more potent) of -0.715.

TTGAACTCTCAGTCTTCTGGGA gave a sensor-assay potency score (higher = more potent) of 0.368.

Turning to TAAGCTTTTTCTTTGCTGCTGC, the sensor-assay potency score (higher = more potent) came to 0.692.

TTGATCAAACTTCTGATCTGGC gave a sensor-assay potency score (higher = more potent) of 0.816.

Turning to TTCGGTTGAACTCTCAGTCTTC, the sensor-assay potency score (higher = more potent) is 0.606.

With TTCACTTGTATCTTTGTTGGGA, the sensor-assay potency score (higher = more potent) was 0.73.

In the case of TTGTGTAATAATCCACTGCGGC, the sensor-assay potency score (higher = more potent) is -0.905.

TTGCTTTTGATCAAACTTCTGA: the sensor-assay potency score (higher = more potent) was -0.275.

For TTTCTCACCATCTTCACCGGAC, the sensor-assay potency score (higher = more potent) is -0.137.

For TATACCAACAGGAACATTGGGC, the sensor-assay potency score (higher = more potent) amounted to 0.454.

TATTCTTTGCAACTTCTTCATT showed a sensor-assay potency score (higher = more potent) of -0.992.

A further assay has as its target MBD3. Described as above. The following applies: shRNA.
On to TCGTCGTCGTCCTCAGCGCAGG, for which the sensor-assay potency score (higher = more potent) is -1.74.

TCGTCGGTCACCATGAAGGCTT gave a sensor-assay potency score (higher = more potent) of -0.866.

On to TTGGGGAGGTCCATGGTCTTGA, for which the sensor-assay potency score (higher = more potent) is -0.977.

On to TTCTTCTCCCAGAAGAGCTGGC, for which the sensor-assay potency score (higher = more potent) was -0.362.

Sequence TAATCTTGGTCACCGGCTGCTT returned a sensor-assay potency score (higher = more potent) of -0.615.

For the sequence TCGCTCTTGACCTTGTTGCTGG, the sensor-assay potency score (higher = more potent) was -0.788.

On to TTGGTAATCTTGGTCACCGGCT, for which the sensor-assay potency score (higher = more potent) was -0.729.

As for ATCAGCATCTTGCCCGTGCGGA, the sensor-assay potency score (higher = more potent) is -0.991.

Regarding TTGCTCATCAGCATCTTGCCCG, the sensor-assay potency score (higher = more potent) was -0.234.

Turning to TTGAAGATGGACGCCGTCTGGC, the sensor-assay potency score (higher = more potent) was -0.445.

For the sequence TTGCTGCGGAACTTCTTCCCGC, the sensor-assay potency score (higher = more potent) was -0.815.

Consider ATCTTGCTCATCAGCATCTTGC, for which the sensor-assay potency score (higher = more potent) is -1.63.
